HT1080-NT tox: kills 2HG-producing HT-1080-NT fibrosarcoma cells; 360,000 compounds, 1.6% hits; HT-1080-NT fibrosarcoma viability, CellTiter-Glo ATP luminescence, 48 h; Potency, µM (highest dose often 46.1 µM), inactives show at the top dose activity, negative = less viability, actives largely listed as cytotoxic;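 note: NT is the 2HG producing partner of a matched IDH1 knockdown line; potency is the fitted concentration of half-maximal effect; 0% = DMSO-treated cells and -100% = media-only wells without cells; nearly all actives have a fitted effect of over 55% in size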
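Compounds were tested in concentration-response format on HT-1080-NT cells for 48 hours at 37 degrees C. Cell viability came from CellTiter-Glo luminescence; curves were classified by r2, response magnitude and activity.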
TDP1 cell CPT: growth inhibition of DT40 Tdp1-/-;hTDP1 cells with camptothecin (screen for TDP1 inhibitors); Potency, µM (highest dose often 46.2 µM), inactives show top-dose activity change, negative = growth inhibition, actives largely listed as inhibitors; chicken DT40 Tdp1-/-;hTDP1 cells + 20 nM CPT, ATP luminescence, 48 h; AID 686979; 420,000 compounds, 12% hits; note: potency is the fitted concentration of half-maximal effect; nearly all actives have a fitted effect of over 55% in size
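Chicken DT40 Tdp1-/- cells stably complemented with human TDP1 were seeded at 400 cells/well in medium containing 20 nM camptothecin, exposed to pin-transferred compounds, and grown at 37 °C for at least 48 hr. Viability was read as ATP luminescence.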
HT1080 IDH1KD tx: toxicity to HT-1080 IDH1 knockdown cells (counter line); HT-1080 IDH1 knockdown viability, ATP luminescence, 48 h; Potency, µM (highest dose often 46.1 µM), without a hit: at the highest dose activity, negative = toxicity, most hits filed as cytotoxic; AID 686971; 360,000 compounds, 2% hits;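 note: potency is the fitted concentration of half-maximal effect; 0% = DMSO wells and -100% = cell-free medium wells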
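Assay cells: HT-1080 with IDH1 knockdown, 750 per well, RPMI/5% FBS. Exposure: 48 h at 37 °C following 2 h pre-incubation. Read: CellTiter-Glo luminescence; fitted concentration-response, curve class assigned.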
IL1B secr inh: inhibitors of inflammasome signaling (IL-1 beta secretion) | THP-1 LPS/ATP IL-1B secretion, AlphaLISA, 16 h; hits give low values | activity change, % at 57.5 µM | 360,000 compounds, 4.7% hits; in the data active = activity change below about -50%; inconclusive = mostly about -30% to -49%
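THP-1 cells pretreated 1 hr with compounds (up to 57.5 uM final), then stimulated with LPS (250 ng/mL final) plus ATP (1.25 mM final); secreted IL-1B measured by AlphaLISA after 16 hr, decreased signal indicating inhibition.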
TDP1 cell noCPT: qHTS for Inhibitors of human tyrosyl-DNA phosphodiesterase 1 (TDP1): qHTS in cells in absence of CPT; AID 686978, 2013; Potency, µM (doses to about 46.2 µM), for inactives: at the top dose activity change, negative = growth inhibition, hits mostly inhibitors; DT40 Tdp1-/- hTDP1 cells, no CPT, ATP luminescence, 48 h; 420,000 compounds, 15% hits; note: potency is the fitted concentration of half-maximal effect; nearly all actives have a fitted effect of over 55% in size
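Seeded 400 DT40-hTDP1 cells/well (vehicle DMSO, no 20 nM CPT); pinned compounds; ≥48 hr at 37 °C; CellTiter-Glo luminescence as viability measure.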
An asterisk follows results filed as active; ? = inconclusive; nt = no result given; [ ] = another dose, or the depositor's remark. In the library only some 19% were active in any assay of this set; here they are far more common. Unless noted, calls come from the whole dose curve; as a rule, active = well fitted curve in the direction sought with a large enough effect; inconclusive = small, poorly fitted or top-dose-only effect, or another doubt; inactive = no such curve, though single readings can be large; an effect the other way counts as inactive or inconclusive. Unless noted, % is set by controls: 0 for no effect and ±100 for the full control effect.

SMILES	HT1080-NT tox	TDP1 cell CPT	HT1080 IDH1KD tx	IL1B secr inh	TDP1 cell noCPT
COc1ccccc1NC(=O)NCCN1CCNC1=O	15.2%	11.6%	12.4%	10.0	-3.3%
Cc1cc(Cl)c(S(=O)(=O)N2CCCC2)cc1OCC(=O)NC1CCCCC1	-0.8%	14.6µM*	-15.7%	-22.0	18.4µM*
O=C(c1ccncc1)N1CCN(c2cc(-c3ccccc3)nc3cc(-c4cccc(Cl)c4)nn23)CC1	7.2%	11.6µM*	2.8%	6.4	7.31µM*
O=C(N/N=C/c1cc([N+](=O)[O-])ccc1O)c1c[nH]c2ccccc12	?	?	14.6µM*	208.8	?
COC(=O)C(OC(=O)c1ccccc1)C(C)Br (stereo unspecified)	35.7%	-9.4%	8.8%	18.8	-1.9%
CCSc1nnc(NC(=O)CSc2nc3c(c(=O)n2CCOC)SC(C)C3)s1 (stereo unspecified)	-5.3%	16.4µM*	-7.7%	26.0	23.1µM*
COc1cc(OC)c(OC)cc1CN1CCN(Cc2ccc(SC)cc2)CC1	-5.1%	?	-3.9%	-3.0	13µM*
COCc1cc(C)n(CC(=O)Nc2ccc3c(c2)OCO3)c(=O)c1C#N	-0.1%	1.4%	12.4%	13.7	?
O=C(N/N=C/c1cccnc1)c1cc(-c2ccc(Br)cc2)nc2ccccc12	?	11.6µM*	?	?	8.2µM*
COc1ccc(Nc2nc(N)c3cc(OC)c(OC)cc3n2)cc1	nt	?	nt	nt	18.4µM*
COc1ccc(CNS(=O)(=O)c2cc3c4c(c2)C(C)C(=O)N4CCC3)cc1 (stereo unspecified)	-0.7%	-26.5%	0.8%	17.5	?
CC(C)N(C(=O)COC(=O)Cn1cnc2ccccc21)c1ccccc1	16.7%	-19.1%	14.8%	6.6	-14.0%
CCNS(=O)(=O)c1ccc(CCC(=O)N2CCN(C(=O)OCC)CC2)cc1	1.9%	-5.3%	4.2%	2.1	-13.6%
Cc1ccc(CNC(=O)CCCn2c(=O)c3ccccc3n(CC(=O)NCc3ccco3)c2=O)cc1	11.1%	-8.4%	18.2%	0.0	-24.8%
Cc1ccc(C(=O)Nn2cnnc2)cc1Cl	-6.4%	-6.9%	1.1%	6.2	-12.1%
COc1ccc(CCNC(=O)/C=C/c2ccco2)cc1OC	17.8%	-7.5%	4.7%	6.7	-8.7%
COCCCNC(=O)C(C)N1c2cccc3cccc(c23)S1(=O)=O (stereo unspecified)	-11.4%	20.6µM*	-9.6%	11.8	20.6µM*
CCOC(=O)c1c(C)sc2c1N(C(=O)CCl)c1cc(Cl)ccc1S2	23.1µM*	4.11µM*	18.4µM*	-101.1*	4.11µM*
CCC(CC)C(=O)Nc1ccc2nc(SCc3ccccc3)sc2c1	nt	16.4µM*	nt	nt	16.4µM*
O=C(CN1CCN(Cc2ccc(Cl)cc2)CC1)N/N=C/C=C/c1ccccc1[N+](=O)[O-]	-0.1%	?	-3.2%	-4.9	18.4µM*
O=C(c1cccc(C(F)(F)F)c1)N1CCN(CCc2ccccc2)CC1	0.9%	-24.2%	3.1%	-9.8	-18.4%
CCOC(=O)C1=CCC(c2ccc(Cl)cc2)N(S(=O)(=O)c2ccc(C)cc2)C1 (stereo unspecified)	-6.7%	23.1µM*	-14.2%	14.4	18.4µM*
CC1CCC(NC(=O)CCN2C(=O)C3C4C=CC(C4)C3C2=O)CC1 (stereo unspecified)	8.7%	-4.2%	-0.1%	1.4	17.6%
COc1ccc2c(c1)CCc1cnc(-n3ncc(C(=O)NCC(C)(C)CN(C)C)c3C)nc1-2	nt	4.9%[9.04 µM]	nt	nt	?
COC(=O)c1cccnc1Oc1ccccc1	3.3%	-5.6%	9.9%	-6.7	-0.4%
SMILES	HT1080-NT tox	TDP1 cell CPT	HT1080 IDH1KD tx	IL1B secr inh	TDP1 cell noCPT
CN1CCN(C(=O)CCN2C(=O)/C(=C\c3ccc(Cl)cc3Cl)SC2=S)CC1	?	14.6µM*	?	-84.6*	11.6µM*
COc1cccc(-c2nc(Cn3c(=O)cc(C)c4c(C)nn(-c5ccccc5)c43)c(C)o2)c1OC	nt	7.9%	nt	nt	9.8%
COc1c(O)cc2oc(-c3ccc(O)cc3)cc(=O)c2c1O	-7.0%	29.1µM*	-8.0%	8.5	?
O=C(CC1SC(=Nc2ccccc2)N(CCCO)C1=O)Nc1ccc(Cl)cc1 (stereo unspecified)	?	-22.4%	?	?	-22.6%
COc1ccc(-c2ccc3[nH]c4c(c3c2)CCN2C(=O)[C@@H]([C@H](C)O)[C@@H](N(C)C(=O)Nc3ccccc3)C[C@@H]42)cc1	23.1µM*	13µM*	16.4µM*	-25.5	6.51µM*
CSc1ccc(Cl)c(C(=O)N2CCOc3ccccc32)c1	-17.2%	18.4µM*	-10.9%	49.3	16.4µM*
COc1ccccc1N1CCN(c2ncnc3c2cnn3-c2ccc(C)cc2)CC1	nt	-19.9%	nt	nt	-4.9%
COc1cc(/C=N/NC(=O)CN2CCCCC2)ccc1OCc1ccccc1	-5.3%	2.6%	-9.8%	3.0	-14.5%
NS(=O)(=O)c1ccc(CCNC(=O)/C=C/c2ccc([N+](=O)[O-])cc2)cc1	-3.9%	?	-1.3%	0.1	14.6µM*
Cc1nccn1-c1ccc(C(F)(F)F)cc1[N+](=O)[O-]	-4.6%	-12.9%	14.0%	12.7	?
CN[C@H]1C[C@H]2c3[nH]c4ccc(-c5ccc(OC)cc5)cc4c3CCN2C(=O)[C@H]1[C@H](C)O	8.2µM*	2.59µM*	13µM*	?	3.26µM*
Cc1cc(N2CCCCCC2)nc(-c2ccccc2O)n1	-4.7%	?	-10.5%	-7.8	?
CC(C)Cn1nc(NC(=O)C(C)(C)C)c2cc3ccccc3nc21	-4.1%	?	-9.8%	85.8	?
COc1ccc(NC(=O)c2c(NCc3ccc(OC)c(OC)c3OC)sc3c2CCC3)c(OC)c1	nt	13µM*	nt	nt	14.6µM*
COc1ccccc1CNC(=O)c1cccc(N(C)C)c1	22.8%	-0.5%	15.9%	0.0	-7.8%
COC(=O)c1ccc(CSCc2ccc(C(=O)OC)o2)o1	-2.9%	4.6%	-4.8%	8.2	-15.0%
O=C(NCCC1CCCCN1S(=O)(=O)c1ccc(F)cc1)C(=O)Nc1ccccc1 (stereo unspecified)	4.2%	?	11.0%	-8.2	18.4µM*
O=S(=O)(CCOc1ccccc1)c1nc2ccccc2[nH]1	?	?	?	-25.6	23.1µM*
O=C(N1CCN=C1SCc1cccnc1)C12CC3CC(CC(C3)C1)C2	-24.2%	?	-23.0%	nt	14.6µM*
CCCCNC(=O)c1sc(=S)n2c1[nH]c(=O)c1ccccc12	-2.6%	-25.3%	-1.9%	-4.1	?
Cc1cc(C)c(NC(=O)CSc2nc(=O)n(Cc3cccnc3)c3c2CCC3)c(C)c1	nt	-3.5%	nt	nt	1.5%
CN(C)CCNc1ncnc2c1ncn2[C@H]1CN(Cc2ccccc2)C[C@@H](CO)O1	?	?	15.0%	0.0	-23.0%
Cc1cc(C)n(-c2ccc(NC(=O)C3CCCCN3C(=O)c3ccc(C)s3)cc2)n1 (stereo unspecified)	-1.2%	-19.3%	7.6%	?	-24.3%
O=C(CCCn1ccc2cc(S(=O)(=O)N3CCCC3)ccc21)NCc1ccc(Cl)cc1	nt	4.61µM*	nt	nt	2.31µM*
C[C@@H]1CN([C@@H](C)CO)C(=O)CCCn2nncc2CO[C@H]1CN(C)Cc1ccc(Cl)c(Cl)c1	11.1%	-0.6%	6.6%	-3.5	-17.2%
